# Test results taken from the supplement of paper PMC6555819.
# Assays:
# Assay in all cases: PBM binding z-score (relative to random genomic background probes); higher = stronger binding; sequences stand for … in GC…GCGATTGACAGCGTAGAATGAAGG
# [1] = system: FXR:RXRa (NR concentration 270 nM, RXRa partner concentration 90 nM)
# How it was run: (§1)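 Scanned fluorescence from custom Agilent 4×180K protein-binding microarrays was regression-normalized. Binding z-scores use random background probes as reference. Ligand-free nuclear receptor dimers were incubated on the arrays for 1 h and detected with antibodies against each partner (one per run).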
# [2] = system: LXRa:RXRa (NR concentration 270 nM, RXRa partner concentration 90 nM)
# How it was run: as §1
# [3] = system: LXRa homodimer (NR concentration 270 nM)
# How it was run: as §1
# [4] = system: LXRb:RXRa (NR concentration 270 nM, RXRa partner concentration 90 nM)
# How it was run: as §1
# [5] = system: LXRb homodimer (NR concentration 270 nM)
# How it was run: as §1
# [6] = system: PPARa:RXRa (NR concentration 270 nM, RXRa partner concentration 90 nM)
# How it was run: as §1
# [7] = system: PPARg:RXRa (NR concentration 180 nM, RXRa partner concentration 90 nM)
# How it was run: as §1
# [8] = system: PPARg:RXRa 270nM:90nM, anti-RXR (NR concentration 270 nM, RXRa partner concentration 90 nM)
# How it was run: as §1
# [9] = system: PPARg:RXRa 30nM:10nM, anti-RXR (NR concentration 30 nM, RXRa partner concentration 10 nM)
# How it was run: as §1
# [10] = system: PPARg:RXRa 90nM:30nM, anti-RXR (NR concentration 90 nM, RXRa partner concentration 30 nM)
# How it was run: as §1
Sequence,PBM binding z-score [1],PBM binding z-score [2],PBM binding z-score [3],PBM binding z-score [4],PBM binding z-score [5],PBM binding z-score [6],PBM binding z-score [7],PBM binding z-score [8],PBM binding z-score [9],PBM binding z-score [10]
TTACCAACGTGAGCTGAGGTCGTTGATCCAACTC,0.516,0.0402,-0.0796,0.169,-0.442,0.553,-0.116,-0.131,0.0496,-0.0803
ATATGTAGGTTAAGAGTCATTCAGGTTGGTTCGC,0.855,1.47,0.703,1.18,0.774,4.58,8.36,7.68,6.62,8.28
CATACAGGGTCAGCTAGGCCAGAATAGGGACGGC,4.83,3.22,-0.0324,2.38,-0.0852,4.55,3.66,3.09,0.879,2
ATCTCTAGGTAAACGTTCAGTGAATCCCGAGGAT,-0.236,-0.144,-0.301,-0.282,0.657,0.613,1.14,2.17,1.01,1.75
ATCTCTAGGTAAGACTCAGTTCATTGAAGAACGC,0.66,1.1,1.32,0.779,1.11,0.841,0.175,0.381,0.0967,0.482
CCTAGTTGGTCAAGATCACACACGCTATAGGTAC,0.117,0.306,0.456,0.468,0.508,0.119,1.18,0.452,0.398,0.0188
GCTGGTTGGTCAGTAAAAGGTCACACACCGGTCG,3.32,4.46,4.47,4.09,1.04,4.38,2.91,4.89,2.71,4.59
CGAACTAGGTCAGAACAGGACAGTGCAGGATGAT,1.66,0.725,-0.124,0.147,-0.225,3.08,5.1,4.39,1.84,3.81
AATACAGGGTCACTAGGCTAGAGTAGGTACGAAT,6.21,5.05,0.889,3.9,0.775,5.9,7.63,6.19,2.53,5.09
AATACAGGGACACTAGGCCAGAGTAGGTACGAAT,-0.211,-0.375,-0.0605,-0.483,-0.0261,-0.00279,0.846,0.394,0.113,0.294
CTCGAAAGGTGGGTTGAGGTGAGTATACGGATAA,0.825,0.397,0.00532,1.1,0.353,1.22,0.158,0.31,-0.0559,-0.00652
